In ChEMBL document CHEMBL3988442, “University of Dundee, Small-Polar-MMV Screening Library” (2021):

Key:
[1] = biological target: T1, Aspartate--tRNA(Asp/Asn) ligase (Mycobacterium tuberculosis (strain ATCC 25618 / H37Rv)) (UniProt P9WFW3); assay: Assay for Asp RNA synthetase-1 from Mycobacterium tuberculosis; assay type: functional; parameters: scale not given: direction of the effect not stated beside the values; conditions: 30 µM; further: in the data most compounds retested in dose-response had high values
T1 sequence (whole entry): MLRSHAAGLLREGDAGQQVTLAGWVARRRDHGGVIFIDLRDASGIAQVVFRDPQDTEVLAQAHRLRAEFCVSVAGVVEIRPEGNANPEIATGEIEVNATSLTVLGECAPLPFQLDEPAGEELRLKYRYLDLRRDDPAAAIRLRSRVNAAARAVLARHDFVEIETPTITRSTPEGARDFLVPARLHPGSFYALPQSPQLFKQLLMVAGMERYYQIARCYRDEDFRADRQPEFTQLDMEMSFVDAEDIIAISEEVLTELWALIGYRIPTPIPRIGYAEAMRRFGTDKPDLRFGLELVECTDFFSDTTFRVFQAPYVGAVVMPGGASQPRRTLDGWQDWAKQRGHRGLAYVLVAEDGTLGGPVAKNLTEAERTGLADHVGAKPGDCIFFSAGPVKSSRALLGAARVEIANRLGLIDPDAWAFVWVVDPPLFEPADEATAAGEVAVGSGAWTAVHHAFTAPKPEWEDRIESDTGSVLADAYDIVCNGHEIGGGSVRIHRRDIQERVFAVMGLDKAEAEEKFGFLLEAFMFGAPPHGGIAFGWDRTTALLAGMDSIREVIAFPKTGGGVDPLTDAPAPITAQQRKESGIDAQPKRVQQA

[2] = biological target: Shiga toxin 2 (Escherichia coli O157:H7) (UniProt P09385+P09386); assay: E. coli 0.157:H7 Shiga Toxin SOP - stx2 screening assay; assay type: functional; parameters: scale not given: direction of the effect not stated beside the values; conditions: 30 µM

Row | SMILES | Percent Effect [1] [%] | Percent Effect [2] [%]
1 | Cc1nc(CN(C)C2CCN(CC3CCCCC3)C2)no1 (configuration not stated) | -2.62 | -9.5
2 | O=C(Cn1ccc2ccc(Br)cc21)NC[C@@H]1CCCN2CCCC[C@H]12 | -3.66 | -42.1
3 | CN(C)C(=O)CC1CC2(CCNCC2)c2cc(F)ccc21 (configuration not stated) | 2.15 | 1.21
4 | CCCNCC1(O)CCCN(Cc2cccc(C)c2)C1=O (configuration not stated) | -0.345 | 0.574
5 | Fc1cccc(-c2nc(CN3CCOC(Cn4cncn4)C3)co2)c1 (configuration not stated) | -4 | 1.8
6 | O=C(CCNc1ncccn1)NCCc1ccn(-c2ccccc2)n1 | -3.01 | -46.2
7 | CC(C)Cc1noc(CN2CCN(C(=O)c3cccc(F)c3)CC2)n1 | -0.41 | -17.7
8 | CC(CCc1ccco1)NC(=O)Nc1cc(C(F)(F)F)c[nH]c1=O (configuration not stated) | 0.141 | 36.5
9 | Cc1[nH]c(=O)c(C#N)cc1C(=O)N1C[C@@H](CN2CCCC2)C[C@H](CO)C1 | -2.04 | -3.42
10 | COC[C@@]12CC[C@@H](N3CCOCC3)C[C@H]1CCN(c1ncccc1Cl)C2 | -2.31 | 23
11 | c1cnnc(N2CCCC2CNCc2cc[nH]n2)c1 (configuration not stated) | -3.63 | -20
12 | c1cnnc(N2CCCC2CNCc2nc(-c3ccsc3)no2)c1 (configuration not stated) | -0.433 | -0.726
13 | CCOC(=O)N1CCN(C(=O)c2sc(-c3ccccc3F)nc2C)CC1 | 3.76 | -8.58
14 | O=C1COC2(CCN(Cc3ccoc3)CC2)CN1c1ccsc1 | 4.25 | -18.4
15 | Cc1oc(-c2ccsc2)nc1CC(=O)NCCS(C)(=O)=O | 12.7 | -25.4
16 | O=C(NC1CC1)[C@@H]1CCO[C@@H]2CCN(C3CCOCC3)C[C@@H]21 | -3.45 | -22
17 | Cc1noc(C)c1CN1CCN(Cc2nccn2C)CC1 | -5.33 | -1.2
18 | CCOCC1CN(C(=O)c2ccncc2)Cc2nn(C)cc21 (configuration not stated) | 4.25 | -22.5
19 | Cc1cc(C)c(OCC(=O)NS(=O)(=O)c2cccnc2)c(C)c1 | -4.5 | -1.8
20 | COc1cccc(N2CCN(Cc3ccc(NC(C)=O)cc3)CC2=O)c1 | -1.75 | -2.21
21 | CN(C)[C@@H]1CN(Cc2ccco2)C[C@@H]2CCCO[C@@H]21 | -2 | 6.7
22 | CCOc1cc(C)nc(N2CCN(C(=O)CC)CC2)n1 | 0.408 | 12.8
23 | Cc1cc(C)n(CC2CCCN2C(=O)c2ccc(C(N)=O)cn2)n1 (configuration not stated) | -3.07 | -49.3

Row | SMILES | Percent Effect [1] [%] | Percent Effect [2] [%]
24 | COC[C@@]12CCO[C@@H]1CCN(C(=O)Cc1ccccc1F)C2 | -2.8 | -1.69
25 | CCn1nnc2cc(C(=O)N3CCCC3Cn3cc(C)cn3)ccc21 (configuration not stated) | -2.54 | 0.821
26 | Cc1ccc(-c2nc(CN3CCOC(Cn4cccn4)C3)cs2)o1 (configuration not stated) | -1.71 | -9.02
27 | CN(C)C(=O)CNC(=O)c1ccc(Cl)cc1F | -6.71 | -8.79
28 | CCN(C)c1ncnc2c1CCN(Cc1ccc(OC)cc1)CC2 | 7 | 4.46
29 | Cc1cc(-c2cnc(NC3CCCC3)nc2-c2ccoc2C)on1 | 3.94 | -25.8
30 | Cc1cc(C)n(CC2CCCN2C(=O)c2ccc3c(c2)nnn3C)n1 (configuration not stated) | 5.23 | -34.8
31 | O=C(CC1CCCC1)N1CCCC1c1nc(O)cc(-c2ccccn2)n1 (configuration not stated) | -2.84 | -10.1
32 | O=C(Nc1cccc(CN2CCOC2=O)c1)N1CCSCC1 | -4.15 | -52.5
33 | CCOCC1CN(S(=O)(=O)N(C)C)Cc2cnn(C)c21 (configuration not stated) | -3.4 | 6.68
34 | CC(C)S(=O)(=O)c1nnc(CCNC(=O)OC(C)(C)C)o1 | 2.85 | -59.2
35 | Cc1ccc(CNCC2CCc3nnc(C(C)C)n3C2)s1 (configuration not stated) | -3.31 | -22.4
36 | COCCC(=O)Nc1ccnc(Oc2ccccc2)c1 | 13.9 | -27.8
37 | O=C(NCc1nncn1-c1ccccc1)C1CC(=O)N(CC2CC2)C1 (configuration not stated) | -2.56 | 23.5
38 | CC(C)c1nc(C2CCCN2C(=O)c2nccnc2N)no1 (configuration not stated) | -5.36 | -16.2
39 | CCc1cnc(CN(C)C2CCN(CCc3cccs3)C2)o1 (configuration not stated) | 2.92 | 23.3
40 | COCc1ccccc1CNc1nnc(C)c(C)c1C#N | 7.84 | 29.7
41 | COCCC(=O)N1C[C@H]2CN(Cc3cccc(C)n3)C(=O)[C@H]2C1 | 0.774 | -18.7
42 | Cn1nnc2c1C(COCc1ccccn1)CN(C(=O)c1cccs1)C2 (configuration not stated) | 0.388 | 13.7
43 | Cc1cccc(C(=O)N2CCCCC2c2ccc(CN(C)C)cc2)n1 (configuration not stated) | -2.28 | 13.7
44 | CC(C)CS(=O)(=O)N1C[C@H]2C[C@H](C(=O)NCc3ccccc3)[C@@H](C1)O2 | 2.67 | -41.8
45 | Cc1cnn(CC2CCCCN2CCCS(N)(=O)=O)c1 (configuration not stated) | -8.36 | -56.9
46 | Cc1c(C(=O)NC(C)C(C)C)nnn1-c1cccc2c1CCN(C)C2 (configuration not stated) | 2.19 | 3.53
